# Laboratory results published in PubChem BioAssay AID651909 (Vanderbilt Specialized Chemistry Center, 2012).
# Active and inactive are the calls of the source. No rule for the calls is given here.
# Molecular target: Histone deacetylase 9 (Homo sapiens) (UniProt Q9UKV0)
# Assay: HDAC9 deacetylase inhibition, profiling panel, selectivity assay for E-cadherin restoration project, biochemical, human (AID 651909)
# Chain of Histone deacetylase 9 (Homo sapiens) (Q9UKV0 whole entry, looked up): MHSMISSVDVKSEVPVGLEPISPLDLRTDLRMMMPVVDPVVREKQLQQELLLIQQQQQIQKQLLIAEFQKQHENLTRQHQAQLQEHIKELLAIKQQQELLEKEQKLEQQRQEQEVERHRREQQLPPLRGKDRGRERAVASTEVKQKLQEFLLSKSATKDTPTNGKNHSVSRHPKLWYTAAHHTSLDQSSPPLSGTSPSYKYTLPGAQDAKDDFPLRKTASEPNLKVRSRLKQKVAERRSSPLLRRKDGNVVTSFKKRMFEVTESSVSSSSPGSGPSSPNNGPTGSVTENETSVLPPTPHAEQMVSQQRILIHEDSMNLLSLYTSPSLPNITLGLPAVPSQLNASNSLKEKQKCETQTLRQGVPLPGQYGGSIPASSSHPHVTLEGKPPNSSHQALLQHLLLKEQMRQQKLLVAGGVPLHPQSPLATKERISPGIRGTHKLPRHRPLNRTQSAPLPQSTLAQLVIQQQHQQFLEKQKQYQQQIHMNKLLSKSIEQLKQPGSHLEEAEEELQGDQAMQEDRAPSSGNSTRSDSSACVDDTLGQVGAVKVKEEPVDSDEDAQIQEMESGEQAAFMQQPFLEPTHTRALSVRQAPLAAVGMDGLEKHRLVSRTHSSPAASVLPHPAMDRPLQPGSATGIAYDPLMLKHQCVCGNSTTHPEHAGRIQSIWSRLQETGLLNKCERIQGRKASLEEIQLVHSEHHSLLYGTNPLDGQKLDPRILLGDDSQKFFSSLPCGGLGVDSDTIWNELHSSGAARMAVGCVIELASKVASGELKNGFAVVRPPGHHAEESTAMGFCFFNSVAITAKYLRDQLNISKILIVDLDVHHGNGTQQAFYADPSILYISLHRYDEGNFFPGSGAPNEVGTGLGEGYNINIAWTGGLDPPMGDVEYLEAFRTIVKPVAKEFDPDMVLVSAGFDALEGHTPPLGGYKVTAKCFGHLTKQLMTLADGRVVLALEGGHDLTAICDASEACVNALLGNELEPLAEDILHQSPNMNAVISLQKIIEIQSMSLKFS
structure (smiles),measurement,value
O=C(NCCCNC(=O)c1ccc[nH]c1=O)c1cc(-c2ccccc2)on1,outcome,inactive
